Measurements as given in PubChem BioAssay AID1159580 (chemical genetic matrix, 2015).
“And” between values parts separate entries of the source, which are not always exact repeats. Equal values may be shown once. Among all 5,500 compounds or so, about 2,000 (36%) were called active. Inconclusive results (about 18%) are left out. No stated cut-off is given here; in the data, active means normalized growth mostly below about 0.91 (no sharp cut-off); inconclusive means no clear call, values can overlap the other calls; inactive means mostly above about 0.92. The list shows a part of the results.

Assay: chemical genetic growth profiling, strain panel (AID 1159580);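 further: tested at 20 µM; growth read once vehicle control cultures reached saturation at 30 °C; 1 = growth at the plate median or of vehicle wells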
Conditions: S. cerevisiae deletion strains, growth OD

Measured: normalized growth

C/C=C(\C)C(=O)O[C@H]1C[C@@H](OC(C)=O)[C@@]2(C(=O)OC)CO[C@@H]3C2[C@]12CO[C@](O)(C(=O)OC)[C@H]2[C@](C)(C12O[C@@]1(C)[C@H]1C[C@@H]2OC2OC=C[C@@]21O)[C@@H]3O (stereo partly specified)
inactive: locus YAL013W, strain DEP1, stronger effect = lower value 0.99 | locus YAL021C, strain ccr4, stronger effect = lower value 1 | locus YAL026C, strain drs2, stronger effect = lower value 0.982 | locus YAL030W, strain snc1, stronger effect = lower value 0.976 | locus YBL061C, strain skt5, stronger effect = lower value 0.978 | locus YBR009C, strain hhf1, stronger effect = lower value 0.977 | locus YBR021W, strain FUR4, stronger effect = lower value 0.997 | locus YBR023C, strain chs3, stronger effect = lower value 0.985 | locus YBR171W, strain sec66, stronger effect = lower value 0.98 | locus YBR229C, strain ROT2, stronger effect = lower value 0.99 | locus YBR231C, strain swc5, stronger effect = lower value 0.991 | locus YBR279W, strain paf1, stronger effect = lower value 0.992 | locus YCL011C, strain gbp2, stronger effect = lower value 0.978 | locus YCL016C, strain dcc1, stronger effect = lower value 0.964 | locus YCL029C, strain bik1, stronger effect = lower value 0.955 | locus YCL061C, strain MRC1, stronger effect = lower value 0.986 | locus YCL069W, strain vba3, stronger effect = lower value 0.974 | locus YCR088W, strain abp1, stronger effect = lower value 0.986 | locus YDL005C, strain med2, stronger effect = lower value 0.963 | locus YDL040C, strain nat1, stronger effect = lower value 0.973 | locus YDL074C, strain BRE1, stronger effect = lower value 0.964 | locus YDL101C, strain DUN1, stronger effect = lower value 0.977 | locus YDL134C, strain PPH21, stronger effect = lower value 0.99 | locus YDL185W, strain tfp1, stronger effect = lower value 0.978 | locus YDL192W, strain arf1, stronger effect = lower value 0.986 | locus YDR001C, strain nth1, stronger effect = lower value 0.97 | locus YDR069C, strain doa4, stronger effect = lower value 0.969 | locus YDR101C, strain arx1, stronger effect = lower value 0.975 | locus YDR137W, strain rgp1, stronger effect = lower value 0.984 | locus YDR150W, strain NUM1, stronger effect = lower value 1 | locus YDR159W, strain sac3, stronger effect = lower value 0.994 | locus YDR162C, strain NBP2, stronger effect = lower value 1 | locus YDR195W, strain ref2 0.938 | locus YDR297W, strain sur2, stronger effect = lower value 0.975 | locus YDR318W, strain mcm21, stronger effect = lower value 0.977 | locus YDR334W, strain swr1, stronger effect = lower value 0.973 | locus YDR335W, strain msn5, stronger effect = lower value 0.981 | locus YDR388W, stronger effect = lower value 0.985 | locus YDR392W, strain spt3, stronger effect = lower value 0.969 | locus YDR502C, strain sam2, stronger effect = lower value 0.992 | locus YEL003W, strain gim4, stronger effect = lower value 1 | locus YEL037C, strain rad23, stronger effect = lower value 0.977 | locus YEL061C, strain CIN8 (second series), stronger effect = lower value 0.973 | locus YEL061C, strain CIN8, stronger effect = lower value 0.995 | locus YER015W, strain faa2, stronger effect = lower value 0.987 | locus YER016W, strain bim1, stronger effect = lower value 0.977 | locus YER110C, stronger effect = lower value 0.971 | locus YER111C, strain swi4, stronger effect = lower value 0.983 | locus YER155C, strain BEM2 (second series), stronger effect = lower value 0.981 | locus YER155C, strain BEM2, stronger effect = lower value 0.997 | locus YER167W, strain BCK2, stronger effect = lower value 1 | locus YFR010W, strain ubp6, stronger effect = lower value 0.979 | locus YGL078C, strain dbp3, stronger effect = lower value 0.995 | locus YGL086W, strain mad1, stronger effect = lower value 1 | locus YGL167C, strain pmr1, stronger effect = lower value 0.97 | locus YGL173C, strain kem1, stronger effect = lower value 0.982 | locus YGL227W, strain vid30, stronger effect = lower value 0.99 | locus YGL240W, strain doc1, stronger effect = lower value 1 | locus YGL248W, strain PDE1, stronger effect = lower value 0.99 | locus YGL253W, strain hxk2, stronger effect = lower value 0.986 | locus YGR078C, strain PAC10, stronger effect = lower value 0.997 | locus YGR135W, strain pre9, stronger effect = lower value 0.971 | locus YGR229C, strain SMI1, stronger effect = lower value 1.01 | locus YGR252W, strain gcn5, stronger effect = lower value 1.03 | locus YHR013C, strain ard1, stronger effect = lower value 0.964 | locus YHR027C, strain rpn1, stronger effect = lower value 0.965 | locus YHR030C, strain SLT2, stronger effect = lower value 0.989 and 0.98 | locus YHR079C, strain IRE1 (second series), stronger effect = lower value 0.969 | locus YHR079C, strain IRE1, stronger effect = lower value 0.991 | locus YHR094C, strain hxt1, stronger effect = lower value 0.985 | locus YHR129C, strain ARP1, stronger effect = lower value 0.992 | locus YHR142W, strain chs7, stronger effect = lower value 0.974 | locus YHR200W, strain rpn10, stronger effect = lower value 0.987 | locus YIL066C, strain RNR3, stronger effect = lower value 0.99 | locus YIL073C, strain SPO22, stronger effect = lower value 0.994 | locus YIL125W, strain kgd1, stronger effect = lower value 0.995 | locus YIR030C, strain dcg1, stronger effect = lower value 0.997 | locus YJL092W, strain hpr5, stronger effect = lower value 0.981 | locus YJL095W, strain BCK1 (second series), stronger effect = lower value 0.983 | locus YJL095W, strain BCK1, stronger effect = lower value 0.98 and 0.993 | locus YJL115W, strain asf1, stronger effect = lower value 0.963 | locus YJL129C, strain trk1, stronger effect = lower value 0.978 | locus YJL134W, strain LCB3, stronger effect = lower value 0.991 | locus YJL154C, strain vps35, stronger effect = lower value 0.969 | locus YJL164C, strain tpk1, stronger effect = lower value 0.969 | locus YJL166W, strain qcr8, stronger effect = lower value 0.99 | locus YJL168C, strain set2, stronger effect = lower value 0.978 | locus YJL187C, strain SWE1 (second series), stronger effect = lower value 0.978 | locus YJL187C, strain SWE1, stronger effect = lower value 0.982 | locus YJR043C, strain POL32, stronger effect = lower value 0.996 | locus YJR066W, strain TOR1, stronger effect = lower value 0.933
